Screening results: PubChem, National Center for Advancing Translational Sciences (NCATS)
SMN2 splice up: increases expression of the SMN2 splice variant. HEK293 SMN2-luciferase splicing reporter, luminescence, 30-36 h. AID 1458. 210,000 tested, 2.8% active. Potency, µM (highest dose often 46.1 µM), hits mostly activators; further: nearly all actives have a fitted effect of over 55% in size
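HEK293 cells carry an SMN2 […]–luciferase reporter in which exon 7 inclusion puts luciferase in frame. Cells were plated 10-12 h before compound addition, then incubated 30-36 h at 37C. ONE-Glo luminescence was read; sodium butyrate at 4.5 mM final served as control.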
ELG1 genotox: induces genotoxicity in HEK293T cells with luciferase-tagged ELG1 | AID 504466 | 330,000 tested, 1.3% active | HEK293T ELG1-luciferase reporter, luminescence, 16 h | Potency, µM (series often up to 46 µM), actives largely listed as activators; further: nearly all actives have a fitted effect of over 60% in size
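ELG1-luciferase HEK293T cells, 2,000/well; compound pinned in; 16 hr, 37 °C, 5% CO2; ONE-Glo, 30 min RT; luminescence on CCD imager.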
FLuc counter: counter-screen for miR-21 project: firefly luciferase inhibitors or activators; Potency, µM (doses to about 57.5 µM), usual class: inhibitors; 360,000 tested, 6.9% active; purified FLuc, Km substrates, luminescence inhibition; P08659; further: nearly all actives have a fitted effect of over 55% in size
Target sequence (P08659 whole entry, looked up): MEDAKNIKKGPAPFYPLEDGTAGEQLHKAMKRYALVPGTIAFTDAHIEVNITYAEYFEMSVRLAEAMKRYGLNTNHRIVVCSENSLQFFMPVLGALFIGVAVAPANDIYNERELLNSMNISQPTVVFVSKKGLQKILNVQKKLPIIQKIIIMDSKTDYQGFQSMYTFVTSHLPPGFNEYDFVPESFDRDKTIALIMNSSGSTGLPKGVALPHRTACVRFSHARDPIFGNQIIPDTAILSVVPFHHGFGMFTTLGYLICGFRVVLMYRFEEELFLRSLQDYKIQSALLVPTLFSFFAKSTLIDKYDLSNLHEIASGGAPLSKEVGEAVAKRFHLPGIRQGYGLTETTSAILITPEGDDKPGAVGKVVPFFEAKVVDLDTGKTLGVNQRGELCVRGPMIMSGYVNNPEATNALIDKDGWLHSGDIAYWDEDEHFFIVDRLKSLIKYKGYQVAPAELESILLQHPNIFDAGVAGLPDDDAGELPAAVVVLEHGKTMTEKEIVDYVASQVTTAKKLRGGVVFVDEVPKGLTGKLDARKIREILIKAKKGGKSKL
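Purified P. pyralis luciferase (10nM final) with 10uM D-luciferin and 10uM ATP (Km levels) in 50mM Tris acetate pH 7.5, 10mM Mg acetate, 0.01% Tween-20, 0.05% BSA; qHTS 6-point titration, ~60 µM downward; luminescence read.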
NPC1 prom act: NPC1 promoter activation. Huh7 NPC1 promoter luciferase reporter, 24 h. Potency, µM (doses to about 9.22 µM), actives largely listed as activators. 320,000 tested, 2.4% active; further: nearly all actives have a fitted effect of over 60% in size
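Huh7 cells stably carrying NPC1 promoter–luciferase, plated in Opti-MEM with 10% FBS for 2 h, were exposed to compound in DMSO for 24 h at 37 °C; luciferase reagent was added for 10 min and luminescence read.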
Luc counter: Kinase-Glo luciferase inhibition (counter-screen) | Q27757 | Potency, µM (top dose mostly 38.3 µM), usual class: inhibitors | Kinase-Glo luciferase, ATP luminescence, 8 min | AID 1379 | 200,000 tested, 0.28% active; further: nearly all actives have a fitted effect of over 60% in size
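Inhibition of Kinase-Glo luciferase light generation was assessed at 10 uM ATP in pH 7.2 imidazole buffer, with luminescence measured after eight minutes at ambient temperature.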
Rab9 prom act: activates the Rab9 promoter. Huh7 Rab9 promoter-luciferase reporter, luminescence, 24 h. Potency, µM (highest dose often 9.22 µM), hits mostly activators. 320,000 tested, 2.8% active. AID 485297; further: nearly all actives have a fitted effect of over 60% in size
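Cells were plated at 1500 per well in reduced-serum medium with 10% FBS and left 2 h. Compound in DMSO was then added for 24 h at 37 °C. Reporter signal was read by luminescence after 10 min with luciferase detection reagent.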
Numbers stand for hits; - = inactive; ? = inconclusive; . = no result given; [ ] = another dose, or the depositor's remark. The list is not random: actives were taken first. Their share in the collection is about 7.5%. The call rests on the fitted dose curve; in most records, active means well fitted curve in the direction sought with a large enough effect; inconclusive means small, poorly fitted or top-dose-only effect, or another doubt; inactive means no such curve, though single readings can be large; an effect the other way counts as inactive or inconclusive.

SMILES | SMN2 splice up | ELG1 genotox | FLuc counter | NPC1 prom act | Luc counter | Rab9 prom act
Cc1nc(N2CCOCC2)c2cc(-c3ccccc3)sc2n1 | - | - | 21.3µM | - | - | -
C=CCn1cc(C(=O)N2CCN(C)CC2)c(=O)c2cc(S(=O)(=O)N(CC)CC)ccc21 | . | - | - | - | . | -[1.84 µM]
COc1ccc(NC(=O)c2ccc(-c3cccc(Cl)c3C)o2)cc1 | - | . | ? | . | . | .
Cc1cc(/C=C2/SC(=O)N(CC(=O)N3CCOCC3)C2=O)c(C)n1-c1ccccc1F | 11µM | ? | 0.38µM | 3.5µM | - | 1.6µM
Nc1c(C(=O)Nc2nc3ccccc3s2)sc2nc(-c3cccs3)ccc12 | ? | ? | 2.39µM | ? | - | ?
CCc1nc(SCC(=O)Nc2nnc(CC)s2)c2c(=O)n(C)c(=O)n(C)c2n1 | . | - | - | - | . | -
Nc1ccccc1Nc1cc(-c2ccccc2)nn1-c1ccccc1 | - | - | 17µM | - | - | -
O=C(N/N=C/c1ccc2c(c1)OCO2)c1cc(-c2ccccc2)nc2ccccc12 | -[1.84 µM] | - | 11µM | - | - | -
COc1cccc(-c2nnn(CCC(=O)O)n2)c1 | - | - | - | - | - | -
C(=N\N=C\c1ccccn1)/c1ccccn1 | . | - | 12µM | - | . | -
COc1cc(OC)c(NC(=O)CCS(=O)(=O)c2ccc3c(c2)oc(=O)n3C)cc1Cl | . | . | - | . | . | .
CC(=O)Nc1ccc(N/C=C/C(=O)c2ccc(Cl)cc2)cc1 | . | - | - | ? | . | ?
CN(C)S(=O)(=O)c1ccc(Cl)c(NC(=O)C2CCN(S(=O)(=O)c3cccs3)CC2)c1 | . | - | - | - | . | -
COc1ccc(-n2c(N)c(C(=O)NCc3ccco3)sc2=S)cc1 | - | ? | - | - | - | 4.5µM
COc1cc(/C=N/NC2=NCCCCC2)ccc1O | . | - | - | - | . | -
O=C1C2C(c3ccccc3)C=CC(c3ccccc3)C2C(=O)N1c1ccccn1 (stereo not given) | - | - | - | - | - | -
CN1C=C/C(=C\c2cc[n+](C)c3ccccc23)c2ccccc21 | - | - | 17µM | - | - | -
NS(=O)(=O)c1ccc2nc(NC(=O)c3ccc4c(c3)OCCO4)sc2c1 | . | - | - | - | . | -
COC(=O)[C@@]1(C)C=C[C@@H](Cc2ccccc2)N1C | - | . | . | . | - | .
COc1cc2ccccc2cc1C(=O)Nc1nccs1 | . | - | 8.49µM | 3.16µM | . | ?
COc1cccc(-c2cc(C(=O)N3CCCc4ccccc43)no2)c1 | ? | - | 12µM | - | - | -
Cc1ccc(N2C(=O)c3ccccc3C2O)nc1 (stereo not given) | 0.56µM | ? | 1.5µM | ? | 4.5µM | 0.28µM
O=C(COc1ccccc1Cl)N1CCNC1=O | . | - | - | - | . | -
Cc1ccc(-n2[nH]c(=O)c(-c3ccccn3)c2C)cc1 | . | ? | 0.301µM | ? | - | 0.447µM
Nc1nnc(SCc2cn3cc(Cl)ccc3n2)s1 | ? | ? | ? | ? | - | 3.98µM
SMILES | SMN2 splice up | ELG1 genotox | FLuc counter | NPC1 prom act | Luc counter | Rab9 prom act
O=C(NC(=S)Nc1nc2ccccc2s1)c1cccs1 | 2µM | ? | 1.1µM | ? | - | 3.5µM
COCCCNC(=O)C1CCN(c2nn3cc(-c4ccc(F)cc4)nc3s2)CC1 | . | . | - | . | . | .
CC(=O)NN1C(=O)/C(=C\c2ccc(O)cc2)SC1=S | . | - | 16.9µM | - | - | -
O=C(O)c1cccc(NC(=O)c2cccc(S(=O)(=O)N3CCCCC3)c2)c1 | - | ? | 6.01µM | ? | - | 2.82µM
COc1ccccc1/C=C1\SC(N2CCC(C)CC2)=NC1=O | . | ? | 12µM | - | . | -
Cc1ccc(CNC(=O)c2oc3ccc(S(=O)(=O)N4CCOCC4)cc3c2C)cc1 | 5.6µM | - | - | - | - | -
COc1ccc(-c2nc3cc(NC(=O)c4cc5ccccc5o4)ccc3o2)cc1 | - | . | - | . | . | .
CN(C(=O)c1ccccn1)c1nnc(-c2cnccn2)s1 | . | ? | 10.7µM | ? | . | ?
COc1ccc(C(=O)NCC(=O)Nc2cccc(S(=O)(=O)N3CCCC3)c2)cc1 | . | - | . | . | . | .
COc1ccc2oc(C(=O)c3ccccc3)c(N)c2c1 | 11µM | ? | 3µM | 2µM | - | 2µM
Cc1cc(NC(=O)C2CC2)n(-c2nc3ccccc3s2)n1 | - | - | 15.1µM | - | - | -
O=C(CCOc1ccccc1)Nc1ccc(Br)cc1 | . | - | ? | ? | . | 3.2µM
COC(=O)c1ccc(CNC(=O)COC(=O)c2ccccc2-c2ccccc2)cc1 | . | - | ? | - | . | -
O=C(Nc1ccc(OCc2ccccc2Cl)cc1)c1cccnc1 | . | - | ? | - | . | -
Cc1ccc2c(c1)CCCN2C(=O)c1ccc2c(c1)OCO2 | - | - | - | - | - | -
Cc1sc(N)nc1-c1ccc(Oc2ccccc2)cc1 | . | ? | 24µM | - | . | -
CC(C)(C)C1CCc2nc(NC(=O)COc3ccccc3[N+](=O)[O-])sc2C1 (stereo not given) | . | . | - | . | . | .
CCCC(=O)Nc1ccc(-c2csc(N/N=C\c3ccncc3)n2)cc1 | . | - | 3µM | ? | . | ?
COc1cc(OC)cc(C(=O)NCC2CCCN(C(=O)c3oc(C)cc3C)C2)c1 (stereo not given) | . | - | - | ? | . | -
CN1C(=O)/C(=N\OC(=O)c2cccc3ccccc23)c2ccccc21 | - | - | 11µM | - | - | -
COc1ccccc1OCCCCOc1ccccc1F | - | - | 13µM | - | - | -
CCN(CC)c1ccc2cc(-c3nc(-c4ccccc4)no3)c(=O)oc2c1 | . | . | 6µM | . | . | .
C/C(=N\NC(=O)c1ccc(Cl)cc1)c1ccc2[nH]ccc2c1 | . | - | ? | ? | . | -
CCc1ccccc1NC(=O)c1cccc(Oc2ccc([N+](=O)[O-])cc2Cl)c1 | . | - | - | - | . | -
CN(C)S(=O)(=O)c1cccc(COc2cccnc2[N+](=O)[O-])c1 | . | - | - | - | . | -
SMILES | SMN2 splice up | ELG1 genotox | FLuc counter | NPC1 prom act | Luc counter | Rab9 prom act
C/C(N)=C(/C#N)C(=O)CSc1nc2ccc(C)cc2[nH]1 | 10µM | ? | 4.8µM | 1.4µM | - | 1.1µM
CCCc1cc(=O)n2[nH]c(C)nc2n1 | - | - | - | - | - | -
O=C(O)c1ccc(-c2nc3scc(-c4ccccc4)c3c(=O)[nH]2)cc1 | . | - | 9.5µM | - | . | -
CC(C)n1cc(NC(=O)COc2ccccc2Cl)cn1 | . | - | - | - | . | -
Cc1ccc(/C=C/C(=O)Nc2cc(C)on2)cc1 | ? | ? | ? | 2.5µM | - | 4µM
CC(=O)Nc1ccc2nc(-c3ccccn3)[nH]c2c1 | 11µM | ? | 19µM | 3.5µM | 11µM | 2.8µM
Cc1cc(/C=N/NC(=O)C(O)(c2ccccc2)c2ccccc2)c(C)n1-c1ccccc1 | ? | - | ? | - | - | -
COc1cc(OC)cc(C(=O)N2CC(=O)Nc3ccc(Cl)cc3C2c2ccccc2)c1 (stereo not given) | - | . | - | . | . | .
